{
  "source": "PubChem BioAssay AID1159580",
  "about": "(chemical genetic matrix, 2015)",
  "test": "chemical genetic growth profiling, strain panel (AID 1159580);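 further: tested at 20 µM; growth read once vehicle control cultures reached saturation at 30 °C; 1 = growth at the plate median or of vehicle wells; lower values mean less growth of the strain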",
  "settings": "growth OD",
  "note": "Out of some 5,500 compounds screened, about 2,000 (36%) were called active. Not shown: some 18% with an inconclusive outcome. The list shows a part of the results. A number with no mark means an inactive call. No stated cut-off is given here; in the data, active means normalized growth mostly below about 0.91 (no sharp cut-off); inconclusive means no clear call, values can overlap the other calls; inactive means mostly above about 0.92.",
  "data": [
    {"smiles": "O=S(=O)(N/N=C\\c1ccc(Cl)cc1)c1ccc(-c2ccccn2)s1", "values": [
      {"measurement": "normalized growth", "setting": "S. cerevisiae deletion strains, locus YKL193C, strain SDS22, hits give low values", "value": 0.977},
      {"measurement": "normalized growth", "setting": "S. cerevisiae deletion strains, locus YKL203C, strain TOR2, hits give low values", "value": 1.04},
      {"measurement": "normalized growth", "setting": "S. cerevisiae deletion strains, locus YLR039C, strain RIC1, hits give low values", "value": "0.465 (active)"},
      {"measurement": "normalized growth", "setting": "S. cerevisiae deletion strains, locus YLR058C, strain SHM2 (second series), hits give low values", "value": 0.996},
      {"measurement": "normalized growth", "setting": "S. cerevisiae deletion strains, locus YLR085C, strain ARP6, hits give low values", "value": 0.912},
      {"measurement": "normalized growth", "setting": "S. cerevisiae deletion strains, locus YLR113W, strain HOG1, hits give low values", "value": 0.888},
      {"measurement": "normalized growth", "setting": "S. cerevisiae deletion strains, locus YLR133W, strain CKI1, hits give low values", "value": 0.967},
      {"measurement": "normalized growth", "setting": "S. cerevisiae deletion strains, locus YLR262C, strain YPT6, hits give low values", "value": "0.427 (active)"},
      {"measurement": "normalized growth", "setting": "S. cerevisiae deletion strains, locus YLR403W, strain SFP1, hits give low values", "value": 0.95},
      {"measurement": "normalized growth", "setting": "S. cerevisiae deletion strains, locus YML070W, strain DAK1, hits give low values", "value": 0.938},
      {"measurement": "normalized growth", "setting": "S. cerevisiae deletion strains, locus YML094W, strain GIM5, hits give low values", "value": 0.95},
      {"measurement": "normalized growth", "setting": "S. cerevisiae deletion strains, locus YMR001C, strain CDC5, hits give low values", "value": 0.99},
      {"measurement": "normalized growth", "setting": "S. cerevisiae deletion strains, locus YMR205C, strain PFK2 (second series), hits give low values", "value": 0.969},
      {"measurement": "normalized growth", "setting": "S. cerevisiae deletion strains, locus YMR219W, strain ESC1, hits give low values", "value": 0.998},
      {"measurement": "normalized growth", "setting": "S. cerevisiae deletion strains, locus YMR263W, strain SAP30, hits give low values", "value": 0.976},
      {"measurement": "normalized growth", "setting": "S. cerevisiae deletion strains, locus YMR277W, strain FCP1, hits give low values", "value": 0.978},
      {"measurement": "normalized growth", "setting": "S. cerevisiae deletion strains, locus YMR307W, strain GAS1, hits give low values", "value": 0.712},
      {"measurement": "normalized growth", "setting": "S. cerevisiae deletion strains, locus YNL006W, strain LST8, hits give low values", "value": 0.994},
      {"measurement": "normalized growth", "setting": "S. cerevisiae deletion strains, locus YNL020C, strain ARK1, hits give low values", "value": 0.953},
      {"measurement": "normalized growth", "setting": "S. cerevisiae deletion strains, locus YNL128W, strain TEP1, hits give low values", "value": 0.975},
      {"measurement": "normalized growth", "setting": "S. cerevisiae deletion strains, locus YNL153C, strain GIM3, hits give low values", "value": 0.976},
      {"measurement": "normalized growth", "setting": "S. cerevisiae deletion strains, locus YNL161W, strain CBK1, hits give low values", "value": 0.986},
      {"measurement": "normalized growth", "setting": "S. cerevisiae deletion strains, locus YNL183C, strain NPR1, hits give low values", "value": 0.967},
      {"measurement": "normalized growth", "setting": "S. cerevisiae deletion strains, locus YNL207W, strain RIO2, hits give low values", "value": 0.977},
      {"measurement": "normalized growth", "setting": "S. cerevisiae deletion strains, locus YNL222W, strain SSU72, hits give low values", "value": 0.978},
      {"measurement": "normalized growth", "setting": "S. cerevisiae deletion strains, locus YNL298W, strain CLA4 (second series), hits give low values", "value": "0.826 (active)"},
      {"measurement": "normalized growth", "setting": "S. cerevisiae deletion strains, locus YNL307C, strain MCK1 (second series), hits give low values", "value": 0.969},
      {"measurement": "normalized growth", "setting": "S. cerevisiae deletion strains, locus YNL322C, strain KRE1, hits give low values", "value": 1},
      {"measurement": "normalized growth", "setting": "S. cerevisiae deletion strains, locus YNR030W, strain Alg12, hits give low values", "value": "0.856 (active)"},
      {"measurement": "normalized growth", "setting": "S. cerevisiae deletion strains, locus YOL006C, strain TOP1, hits give low values", "value": 0.838},
      {"measurement": "normalized growth", "setting": "S. cerevisiae deletion strains, locus YOL078W, strain AVO1, hits give low values", "value": 0.963},
      {"measurement": "normalized growth", "setting": "S. cerevisiae deletion strains, locus YOL136C, strain PFK27, hits give low values", "value": 0.94},
      {"measurement": "normalized growth", "setting": "S. cerevisiae deletion strains, locus YOR061W, strain CKA2, hits give low values", "value": 0.966},
      {"measurement": "normalized growth", "setting": "S. cerevisiae deletion strains, locus YOR119C, strain RIO1, hits give low values", "value": 1.01},
      {"measurement": "normalized growth", "setting": "S. cerevisiae deletion strains, locus YOR231W, strain MKK1, hits give low values", "value": 0.945},
      {"measurement": "normalized growth", "setting": "S. cerevisiae deletion strains, locus YOR329C, strain SCD5, hits give low values", "value": 0.984},
      {"measurement": "normalized growth", "setting": "S. cerevisiae deletion strains, locus YPL031C, strain PHO85, hits give low values", "value": 0.969},
      {"measurement": "normalized growth", "setting": "S. cerevisiae deletion strains, locus YPL055C, strain LGE1, hits give low values", "value": 1.1},
      {"measurement": "normalized growth", "setting": "S. cerevisiae deletion strains, locus YPL153C, strain RAD53, hits give low values", "value": 0.963},
      {"measurement": "normalized growth", "setting": "S. cerevisiae deletion strains, locus YPL204W, strain HRR25, hits give low values", "value": 0.951},
      {"measurement": "normalized growth", "setting": "S. cerevisiae deletion strains, locus YPL209C, strain IPL1, hits give low values", "value": 0.974},
      {"measurement": "normalized growth", "setting": "S. cerevisiae deletion strains, locus YPL241C, strain CIN2, hits give low values", "value": 0.894},
      {"measurement": "normalized growth", "setting": "S. cerevisiae deletion strains, locus YPL256C, strain CLN2, hits give low values", "value": 1.03},
      {"measurement": "normalized growth", "setting": "S. cerevisiae deletion strains, locus YPR025C, strain CCL1, hits give low values", "value": 0.982},
      {"measurement": "normalized growth", "setting": "S. cerevisiae deletion strains, locus YPR106W, strain ISR1, hits give low values", "value": 0.986},
      {"measurement": "normalized growth", "setting": "S. cerevisiae deletion strains, locus YPR111W, strain DBF20, hits give low values", "value": 0.967},
      {"measurement": "normalized growth", "setting": "S. cerevisiae deletion strains, locus YPR135W, strain CTF4, hits give low values", "value": 0.711},
      {"measurement": "normalized growth", "setting": "S. cerevisiae deletion strains, strain NNK1, hits give low values", "value": 0.996},
      {"measurement": "normalized growth", "setting": "S. cerevisiae deletion strains, strain TSCII, hits give low values", "value": 0.984},
      {"measurement": "normalized growth", "setting": "S. cerevisiae strains, strain wild type, hits give low values", "value": "0.897 (active)"}
    ]}
  ]
}
